# This is a sample that favours compounds with a hit; in the whole collection about 21% have one here.
# Shiga inhibitor: A qHTS for Small Molecule Inhibitors of Shiga Toxin. Vero cells, Shiga toxin protein synthesis inhibition reporter. inhibition, % at 38.7 µM. 290,000 tested, 9.2% active. AID 2315, 2010; in the data active = inhibition mostly above about 28%, no sharp cut-off; inactive = mostly below about 43%
# FBPA Giardia inh: qHTS Assay for Inhibitors of Fructose-1,6-bisphosphate Aldolase from Giardia Lamblia; purified Giardia FBPA; A8B2U2; AID 2451, 2010; 290,000 tested, 0.71% active; Potency, µM (doses to about 59.6 µM), actives largely listed as inhibitors; note: nearly all actives have a fitted effect of over 55% in size
# Target sequence (A8B2U2 whole entry, looked up): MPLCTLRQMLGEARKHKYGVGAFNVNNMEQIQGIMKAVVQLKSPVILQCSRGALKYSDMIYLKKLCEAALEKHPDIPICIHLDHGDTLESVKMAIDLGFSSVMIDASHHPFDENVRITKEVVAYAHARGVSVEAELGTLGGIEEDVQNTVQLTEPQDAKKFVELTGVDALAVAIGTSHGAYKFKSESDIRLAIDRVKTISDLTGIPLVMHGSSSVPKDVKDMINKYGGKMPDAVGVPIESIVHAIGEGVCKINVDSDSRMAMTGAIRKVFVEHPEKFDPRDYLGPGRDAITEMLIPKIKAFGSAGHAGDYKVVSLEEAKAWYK
#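 40 nM FBPA preincubated 10 min at RT with compound (up to 57.5 uM final), then substrate plus GAPDH/TPI/NAD/arsenate coupling and diaphorase/resazurin added. Fluorescence read after 20 min at RT, 525/598 nm.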
# Pf growth 48h: Primary qHTS for delayed death inhibitors of the malarial parasite plastid, 48 hour incubation. P. falciparum luciferase growth in erythrocytes, 48 h. Potency, µM (doses to about 28.7 µM), hits mostly inhibitors. 310,000 tested, 5.9% active. AID 504832, 2011
#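 A one-generation exposure of luciferase-tagged malaria parasites in RPMI 1640/Albumax erythrocyte culture, 37 C and 5% CO2. Inhibition is inferred from decreased luminescence after adding detection reagent.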
# NS1 function inh: qHTS Assay for Inhibitors of Influenza NS1 Protein Function; 270,000 tested, 0.4% active; AID 2326, 2010; Potency, µM (top dose mostly 46.1 µM); calls by dose curve; note: actives are rising curves; nearly all actives have a fitted effect of over 50% in size
#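 In this qHTS, NS1 from influenza A is expressed in budding yeast, where it slows growth. Cells are switched from glucose to 2% galactose medium (pH 6.0, -URA), treated with compound, and growth recovery is read at OD600.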
# Pf growth 96h: Primary qHTS for delayed death inhibitors of the malarial parasite plastid, 96 hour incubation. P. falciparum luciferase reporter growth, 96 h. Potency, µM (series often up to 28.7 µM), hits mostly inhibitors. 320,000 tested, 6.9% active. AID 504834, 2011
#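 P. falciparum expressing integrated firefly luciferase grown in erythrocytes (2% hematocrit, 0.05% parasitemia final) with compounds for 96 hours at 37 C, 5% CO2. Growth inhibition read as loss of luminescence after adding luciferase detection reagent.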
# Cycloheximide cs: Cycloheximide Counterscreen for Small Molecule Inhibitors of Shiga Toxin | max response, % | AID 2314, 2010 | 300,000 tested, 12% active | cell reporter, cycloheximide protein synthesis inhibition counterscreen; in the data active = max response mostly above about 13%, no sharp cut-off; inactive = mostly below about 14%; note: read at 38.3 µM for the half of the compounds with a filed dose
# Numbers stand for hits; – = inactive; ? = inconclusive; · = not tested or not shown; [ ] = remark or other dose. Unless noted, calls come from the whole dose curve; as a rule, active = well fitted curve in the direction sought with a large enough effect; inconclusive = small, poorly fitted or top-dose-only effect, or another doubt; inactive = no such curve, though single readings can be large; an effect the other way counts as inactive or inconclusive.
SMILES,Shiga inhibitor,FBPA Giardia inh,Pf growth 48h,NS1 function inh,Pf growth 96h,Cycloheximide cs
CCCCCCCN1C2=NCCN2c2ccccc21,–,–,?,–,?,–
Cc1cnc(NC(=O)CN2CCN(c3ccccc3F)CC2)s1,–,–,–,–,–,–
COc1ccccc1NS(=O)(=O)c1cccc(C(=O)NCC(c2ccccc2OC)N2CCCC2)c1 (stereo not given),·,·,8.3µM,·,?,·
CC(=O)Nc1cc(NC(C)=O)cc(C(=O)NCC2(N3CCOCC3)CCCCC2)c1,·,·,–,·,?,·
CCOc1cc(CNCc2ccncc2)cc(Br)c1OCc1ccc(F)cc1,–,–,?,–,?,–
COc1ccc(C2=NN3C(C2)c2ccccc2OC32C(=O)N(C)c3ccccc32)cc1 (stereo not given),109.4,–,?,–,–,61.9
COC(=O)c1scc(C)c1N/N=C(\C)c1ccc(F)cc1F,–,–,·,–,2.08µM,–
CCCN1C2=NCCN2c2ccccc21,–,–,–,–,4.1µM,–
O=C(NCC1CCCO1)c1cccc(Oc2ccc([N+](=O)[O-])cc2)c1 (stereo not given),50.1,·,–,–,?,23.8
O=S(=O)(c1ccccc1)c1cnn2c(C(F)(F)F)cc(-c3ccc(F)cc3)nc12,–,–,–,–,?,–
Nc1cc(-c2ccc(Br)cc2)nn1Cc1ccccc1,91.0,–,–,?,–,53.6
CCC(=O)Oc1ccc(-c2nc(-c3cccnc3)no2)cc1,32,–,–,–,–,22
Cc1ccc(N[C@H](c2ccccc2)c2ccc3cccnc3c2O)cc1,·,·,·,–,·,·
CC(=O)NC1(C(F)(F)F)C(=O)Nc2c1c(=O)[nH]c(=O)n2CCc1ccccc1 (stereo not given),–,–,–,–,–,–
CCCOC(=O)c1ccc(Nc2cc(C)nc3ncnn23)cc1,–,–,8.28µM,–,–,–
CC(=O)c1ccc(Sc2ccc(C(C)=O)cc2)cc1,40.0,–,–,–,?,37.1
Cc1cc([N+](=O)[O-])nn1Cc1noc(C(=O)NCCc2ccccn2)n1,–,–,–,–,–,–
Cc1ccc(S(=O)(=O)c2c(N)n(CCC(C)C)c3nc4ccccc4nc23)cc1,–,?,·,–,13µM,–
COCc1ccc(C(=O)N2CCCC(CCC(=O)NCc3ccccc3F)C2)o1 (stereo not given),–,–,–,–,?,–
CCCCc1cc2c(cn1)=C(OC(=O)c1ccc(Cl)nc1)C(C)(OC(=O)CC)C(=O)C=2 (stereo not given),·,–[12.9 µM],·,·,·,·
O=C(NCC(c1cccnc1)N1CCN(c2ccccc2F)CC1)c1ccccc1 (stereo not given),–,–,?,–,?,–
Cc1cc(NC(=O)C(C)Oc2ccc(Cl)cc2Cl)no1 (stereo not given),–,–,–,–,1.7µM,–
CCCn1c(=O)c(C(=O)NCc2ccccc2)c(O)c2ccccc21,–,–,–,–,–,–
Cc1sc2nc(CSc3ccccc3)nc(NCCN(C)C)c2c1C,–,–,?,–,5.86µM,–
Brc1cccc(-c2nc(-c3ccncc3)no2)c1,–,–,·,–,–,–
Cc1ccccc1NS(=O)(=O)c1ccc(C(=O)N2CCCCCC2)cc1,·,·,–,·,–,·
CCc1ccc2nc(N(CCCN(C)C)C(=O)c3ccc(S(=O)(=O)N4CCCC4)cc3)sc2c1,–,·,?,–,?,–
CCCn1c(=O)c(C(=O)NCCc2ccccc2)c(O)c2ccccc21,–,–,–,–,14.7µM,–

# Source: PubChem
